These results are taken from PubChem BioAssay (EPA / NIEHS).

Inconclusive results are not listed. Active and inactive are the calls of the source. Rule for the calls: active = hit-call score of the fitted dose curve at least 0.9, where 1 is the maximum; inconclusive = response in the unintended direction; inactive = score below 0.9.

For assay [1], the target named is Estrogen receptor (Homo sapiens) (UniProt P03372). As to the kind of experiment: OT_ER_ERaERa_1440: Odyssey Thera (OT) 24-hour HEK293T Protein-Complementation Assay for Estrogen Receptor-alpha/-alpha Homodimer (AID 2283349).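 Note: hits raise fluorescence above DMSO for agonists and antagonists alike.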 An outline of the steps:
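Stably transfected HEK293T; ERα LBD homodimer PCA. 24 h dosing, fluorescence intensity read, gain-of-signal vs DMSO.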

The target is the same in assay [2]. Nature of the assay: OT_ER_ERaERa_0480: Odyssey Thera (OT) 8-hour HEK293T Protein-Complementation Assay for Estrogen Receptor-alpha/-alpha Homodimer (AID 2283351).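 Note: rise in fluorescence from reassembled reporter fragments on ERα LBD homodimer in nucleus or whole cell.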 The method, boiled down:
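Read-out: fluorescence intensity rise relative to DMSO, nuclear for agonists, nuclear plus cytoplasmic for antagonists. Construct is the ERα LBD (aa 310-547) homodimer fragment-complementation pair, stably expressed in HEK293T; exposure 8 h.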

The target of assay [3] is T1, Estrogen receptor (Homo sapiens) + Estrogen receptor beta (Homo sapiens) (UniProt P03372+Q92731). Nature of the assay: OT_ER_ERaERb_0480: Odyssey Thera (OT) 8-hour HEK293T Protein-Complementation Assay for Estrogen Receptor-alpha/-beta Heterodimer (AID 2283352). An outline of the steps: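 Increase in mean fluorescence intensity, measured by laser scanning plate cytometry, reported ER-alpha/ER-beta LBD complementation in HEK293T cells after 8 h chemical exposure. DMSO served as baseline; basal signal is low, punctate and cytoplasmic.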

Assay [4] deals with T1, Estrogen receptor (Homo sapiens) + Estrogen receptor beta (Homo sapiens). As to the kind of experiment: OT_ER_ERaERb_1440: Odyssey Thera (OT) 24-hour HEK293T Protein-Complementation Assay for Estrogen Receptor-alpha/-beta Homodimer (AID 2283356).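 Note: heteromer of ER alpha and ER beta binding domains; hits raise reporter fluorescence and both agonists and antagonists give an increase.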 The method, boiled down:
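Heterodimerisation of ERα (aa 310-547) and ERβ (aa 263-489) ligand binding domains was tracked as fluorescence gain in stably transfected HEK293T cells following 24 h dosing, normalised to DMSO controls.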

Assay [5] concerns the target Estrogen receptor beta (Homo sapiens) (UniProt Q92731). As to the kind of experiment: OT_ER_ERbERb_0480: Odyssey Thera (OT) 8-hour HEK293T Protein-Complementation Assay for Estrogen Receptor-beta/-beta Homodimer (AID 2283357).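 Note: active means signal gain over DMSO baseline.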 The method, boiled down:
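Fluorescence gain from complemented reporter fragments on ER-beta LBD homodimer in HEK293T was quantified against DMSO controls after 8 h treatment, fixation in 4% formaldehyde and Draq5 staining.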

In assay [6] the target is Androgen Receptor/SRC-1 Co-activator, AR (gene 367) (UniProt P10275). As to the kind of experiment: OT_AR_ARSRC1_0960: Odyssey Thera (OT) 16-hour HEK293T Protein-Complementation Assay for Androgen Receptor/SRC-1 Co-activator (AID 2283353).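 Note: actives raise the signal above DMSO so potency reflects increased AR and SRC-1 complex.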 An outline of the steps: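 Readout: 488 nm nuclear-to-cytoplasmic fluorescence ratio from imaging of at least 400 cells per image, 16 h post-dose. Reporter is Venus YFP complementation between AR and SRC-1 fusions, stably expressed in HEK293T; activity scored upward relative to DMSO.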

The target is the same in assay [7]. Nature of the assay: OT_AR_ARSRC1_0480: Odyssey Thera (OT) 8-hour HEK293T Protein-Complementation Assay for Androgen Receptor/SRC-1 Co-activator (AID 2283354).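 Note: hits raise the complementation signal above DMSO so AC50 marks enhancers.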 The method, boiled down:
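After 8 h dosing, stably expressing HEK293T cells with split-Venus AR/SRC-1 fusions were imaged (488, 635nm). The 488nm N/C ratio per image gave the endpoint, analysed in the positive direction against DMSO.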

Assay [8] deals with rat Mineralocorticoid Receptor (MR), Nr3c2 (gene 25672) (UniProt P22199). As to the kind of experiment: NVS_NR_rMR: NovaScreen (NVS) Nuclear Receptor Binding Assay for rat Mineralocorticoid Receptor (MR) (AID 2283355). An outline of the steps: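 Single-concentration duplicate screen (25 uM) of radioligand binding in adrenalectomized rat brain supernatant; scintillation detection 24 h after dosing. Positive and negative controls ran on each plate, and confirmed actives went to concentration-response.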
rat Mineralocorticoid Receptor (MR), Nr3c2 (gene 25672), sequence (P22199 whole entry, looked up): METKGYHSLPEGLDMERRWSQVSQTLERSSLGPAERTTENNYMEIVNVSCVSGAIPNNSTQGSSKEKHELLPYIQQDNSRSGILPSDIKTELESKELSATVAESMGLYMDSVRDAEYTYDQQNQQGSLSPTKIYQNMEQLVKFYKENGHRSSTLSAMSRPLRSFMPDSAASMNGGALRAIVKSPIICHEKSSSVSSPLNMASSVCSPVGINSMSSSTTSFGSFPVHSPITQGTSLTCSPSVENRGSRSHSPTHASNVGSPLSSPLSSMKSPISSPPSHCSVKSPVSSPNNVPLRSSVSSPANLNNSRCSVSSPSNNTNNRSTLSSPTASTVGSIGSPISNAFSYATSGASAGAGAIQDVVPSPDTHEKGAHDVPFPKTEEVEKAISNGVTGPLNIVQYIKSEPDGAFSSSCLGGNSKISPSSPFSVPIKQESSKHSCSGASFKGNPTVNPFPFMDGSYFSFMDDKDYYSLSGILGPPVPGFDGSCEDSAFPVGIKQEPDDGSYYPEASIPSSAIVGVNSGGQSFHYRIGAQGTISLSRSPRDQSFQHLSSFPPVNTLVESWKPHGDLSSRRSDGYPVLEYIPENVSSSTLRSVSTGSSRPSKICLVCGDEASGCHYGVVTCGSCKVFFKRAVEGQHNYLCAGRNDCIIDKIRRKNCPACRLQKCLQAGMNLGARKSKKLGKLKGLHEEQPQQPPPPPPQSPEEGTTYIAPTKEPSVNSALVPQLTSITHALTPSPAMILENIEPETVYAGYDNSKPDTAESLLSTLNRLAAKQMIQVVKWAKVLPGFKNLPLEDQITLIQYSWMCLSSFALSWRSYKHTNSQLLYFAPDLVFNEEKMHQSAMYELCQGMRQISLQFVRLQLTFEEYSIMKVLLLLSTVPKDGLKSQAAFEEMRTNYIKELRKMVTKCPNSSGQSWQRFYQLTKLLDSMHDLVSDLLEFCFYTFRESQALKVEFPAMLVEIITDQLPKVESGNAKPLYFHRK

T1 sequence (P03372 whole entry, looked up, the tested form may be a part): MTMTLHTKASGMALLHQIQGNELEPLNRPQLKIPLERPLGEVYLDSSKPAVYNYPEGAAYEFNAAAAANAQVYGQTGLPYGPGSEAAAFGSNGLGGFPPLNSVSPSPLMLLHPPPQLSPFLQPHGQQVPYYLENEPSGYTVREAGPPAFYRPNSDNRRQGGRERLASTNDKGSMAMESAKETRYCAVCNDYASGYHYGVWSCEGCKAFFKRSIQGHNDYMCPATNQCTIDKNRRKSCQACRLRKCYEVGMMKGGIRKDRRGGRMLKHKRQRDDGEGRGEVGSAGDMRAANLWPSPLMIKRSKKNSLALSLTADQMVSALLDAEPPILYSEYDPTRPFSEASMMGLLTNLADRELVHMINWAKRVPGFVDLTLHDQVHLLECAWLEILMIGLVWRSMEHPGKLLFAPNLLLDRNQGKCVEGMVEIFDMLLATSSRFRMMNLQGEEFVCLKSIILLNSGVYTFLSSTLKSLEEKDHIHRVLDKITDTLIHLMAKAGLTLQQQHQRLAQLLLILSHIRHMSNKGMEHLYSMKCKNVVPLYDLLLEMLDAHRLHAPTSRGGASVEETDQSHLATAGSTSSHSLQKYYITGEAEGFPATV
T1 sequence (Q92731 whole entry, looked up, the tested form may be a part): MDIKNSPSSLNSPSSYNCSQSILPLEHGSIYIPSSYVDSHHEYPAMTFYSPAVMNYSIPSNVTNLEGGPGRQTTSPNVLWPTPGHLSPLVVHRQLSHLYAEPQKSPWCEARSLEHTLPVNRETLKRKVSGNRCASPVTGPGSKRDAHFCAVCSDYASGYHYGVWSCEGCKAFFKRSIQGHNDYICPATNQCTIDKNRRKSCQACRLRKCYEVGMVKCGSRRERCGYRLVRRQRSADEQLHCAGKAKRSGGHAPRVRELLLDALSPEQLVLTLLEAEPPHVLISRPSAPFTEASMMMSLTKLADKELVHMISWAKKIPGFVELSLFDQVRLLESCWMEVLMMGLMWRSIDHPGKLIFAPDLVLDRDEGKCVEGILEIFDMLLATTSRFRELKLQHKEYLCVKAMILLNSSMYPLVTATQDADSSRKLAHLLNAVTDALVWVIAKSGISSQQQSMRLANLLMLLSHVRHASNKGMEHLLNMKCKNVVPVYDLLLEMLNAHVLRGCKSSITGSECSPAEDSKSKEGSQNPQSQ
Estrogen receptor (Homo sapiens), sequence (P03372 whole entry, looked up, the tested form may be a part): as the sequence (P03372 whole entry, looked up, the tested form may be a part) above
Estrogen receptor beta (Homo sapiens), sequence (Q92731 whole entry, looked up, the tested form may be a part): as the sequence (Q92731 whole entry, looked up, the tested form may be a part) above
Androgen Receptor/SRC-1 Co-activator, AR (gene 367), sequence (P10275 whole entry, looked up, the tested form may be a part): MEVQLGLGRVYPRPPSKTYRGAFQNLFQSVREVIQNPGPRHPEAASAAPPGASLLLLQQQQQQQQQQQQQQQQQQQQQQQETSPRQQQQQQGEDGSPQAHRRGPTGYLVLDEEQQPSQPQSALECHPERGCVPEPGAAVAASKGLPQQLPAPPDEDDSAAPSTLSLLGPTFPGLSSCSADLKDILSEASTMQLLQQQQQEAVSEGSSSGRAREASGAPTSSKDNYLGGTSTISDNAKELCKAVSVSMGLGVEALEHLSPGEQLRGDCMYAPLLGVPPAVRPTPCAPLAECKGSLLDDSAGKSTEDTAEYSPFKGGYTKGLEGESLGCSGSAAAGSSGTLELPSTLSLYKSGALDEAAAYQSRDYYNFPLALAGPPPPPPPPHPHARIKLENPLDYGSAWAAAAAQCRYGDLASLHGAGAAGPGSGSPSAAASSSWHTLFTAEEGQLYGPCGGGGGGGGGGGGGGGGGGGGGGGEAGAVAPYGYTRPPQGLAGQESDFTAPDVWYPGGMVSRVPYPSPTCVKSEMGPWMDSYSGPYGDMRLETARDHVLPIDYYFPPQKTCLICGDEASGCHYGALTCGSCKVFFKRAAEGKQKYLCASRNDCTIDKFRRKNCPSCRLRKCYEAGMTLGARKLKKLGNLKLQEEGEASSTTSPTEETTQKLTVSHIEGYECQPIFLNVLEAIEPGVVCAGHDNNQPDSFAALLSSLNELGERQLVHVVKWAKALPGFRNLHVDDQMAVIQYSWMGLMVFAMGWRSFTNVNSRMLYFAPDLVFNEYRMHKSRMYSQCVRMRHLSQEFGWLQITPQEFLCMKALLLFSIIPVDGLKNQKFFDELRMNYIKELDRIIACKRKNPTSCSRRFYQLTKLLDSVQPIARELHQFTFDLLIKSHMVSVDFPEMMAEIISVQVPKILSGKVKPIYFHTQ

In the case of `OCC=Cc1ccccc1`, the compound was called inactive in assay [1], in assay [2], in assay [3], in assay [4] and in assay [5].

For the compound `CCCCCCCCCCOC(=O)c1ccccc1C(=O)OCCCCCCCC`, the compound was called inactive in assay [1], in assay [2], in assay [3], in assay [6], in assay [7] and in assay [4]. Moreover, the result in assay [5] was inactive.

As to `CC(CCO)CC(C)(C)C` (configuration not stated), the compound was classed as inactive in assay [1], in assay [2], in assay [3], in assay [6], in assay [7] and in assay [5]. The AC50 (as a rule, the concentration giving half of the maximal activity seen) in assay [4] was 40.9 µM (active).

On to `CC(O)CNCC(C)O` (configuration not stated), for which the AC50 in assay [1] is 18 µM (active). The compound was classed as inactive in assay [2].

On to `O=S(=O)(O)c1cc(S(=O)(=O)O)c2c(N=Nc3ccccc3)c(O)ccc2c1`, for which the call in assay [1], in assay [2], in assay [3] and in assay [5] was inactive.

Turning to `CCCCC(CC)COCCO` (configuration not stated), the outcome in assay [1], in assay [2], in assay [3] and in assay [5] was inactive.

Turning to `FC(F)(F)c1ccc(Cl)c(Cl)c1`, the AC50 in assay [1] was 12 µM (active). For the same compound, the result in assay [2], in assay [3], in assay [6], in assay [7] and in assay [5] was inactive.

For the compound `C=CCCCCCCCCC(=O)OCC`, the compound was called inactive in assay [1], in assay [2], in assay [3], in assay [4] and in assay [5].

Turning to `CC(C)(C)C1CCC(O)CC1` (configuration not stated), the compound was called inactive in assay [1], in assay [2], in assay [3], in assay [4] and in assay [5].

Take `O=C(OCc1ccccc1)c1ccccc1O`: the outcome in assay [1] was inactive. In addition, the AC50 in assay [2] is 63 µM (active); in assay [3] it was 46 µM (active); in assay [4] it was 44.5 µM (active); in assay [5] it was 54.6 µM (active).

Regarding `CC1=CCC(C(C)(C)O)CC1` (configuration not stated), the call in assay [1], in assay [2], in assay [6] and in assay [7] was inactive.

Turning to `CCCCCCCCCO`, the compound was classed as inactive in assay [1], in assay [2], in assay [3] and in assay [5].

On to `CN(C)C`, for which the compound was classed as inactive in assay [1], in assay [2] and in assay [3].

Turning to `COC(=O)c1ccc(C(=O)OC)cc1`, the call in assay [1], in assay [2], in assay [3] and in assay [5] was inactive.

With `CCCC(O)C(CC)CO` (configuration not stated), the result in assay [1], in assay [2], in assay [3] and in assay [5] was inactive.

As to `CCCCN(CCCC)CCCCCCN(CCCC)CCCC`, the compound was classed as inactive in assay [1], in assay [2], in assay [3], in assay [4] and in assay [5].

For the compound `CCCO`, the compound was classed as inactive in assay [1], in assay [2], in assay [3], in assay [4] and in assay [5].

For the compound `C=CC(C)CCCC(C)(C)O` (configuration not stated), the call in assay [1], in assay [2], in assay [3] and in assay [4] was inactive.

Turning to `CC(C)N(c1ccccc1)C(C)C`, the outcome in assay [1], in assay [2], in assay [3] and in assay [5] was inactive.

`CCCC1CCC(=O)CC1`: the compound was called inactive in assay [1], in assay [2], in assay [3] and in assay [5].

In the case of `CCCCCC1CCC(=O)O1` (configuration not stated), the compound was classed as inactive in assay [1], in assay [3] and in assay [5].

Consider `CCCCOCCOCCOCCO`, for which the compound was called inactive in assay [1], in assay [2] and in assay [5].

On to `CCC(C)C1CCCCC1=O` (configuration not stated), for which the call in assay [1], in assay [2] and in assay [5] was inactive.

As for `CCCCCCCCOS(=O)(=O)O`, the compound was classed as inactive in assay [1], in assay [4] and in assay [5].

Turning to `CCCCCCCCCCCCS`, the compound was classed as inactive in assay [1], in assay [3] and in assay [5].

Consider `OC[C@H]1O[C@@H](O[C@H]2[C@H](O)[C@@H](O)[C@H](O)O[C@@H]2CO)[C@H](O)[C@@H](O)[C@H]1O`, for which the result in assay [1], in assay [2], in assay [6], in assay [7] and in assay [5] was inactive.

Turning to `CC(=O)N(C)C`, the compound was called inactive in assay [1] and in assay [6].

With `C[C@]12CC[C@@H]3c4ccc(O)cc4CC[C@H]3[C@@H]1CC[C@@H]2O`, in assay [8], the AC50 is 4.96 µM (active).

On to `CC(=O)OC/C=C(C)/C=C/C=C(C)/C=C/C1=C(C)CCCC1(C)C`, for which the outcome in assay [1], in assay [4] and in assay [5] was inactive.

For the compound `CC(=O)OC(C)(C)C`, the result in assay [1], in assay [3], in assay [4] and in assay [5] was inactive.

As for `CC(C)(CO)CO`, the result in assay [1], in assay [3], in assay [6] and in assay [7] was inactive.

With `COC(=O)c1cccc(C(=O)OC)c1`, the outcome in assay [1], in assay [6], in assay [7] and in assay [4] was inactive.

In the case of `c1ccc2scnc2c1`, the compound was classed as inactive in assay [1], in assay [3], in assay [4] and in assay [5].

For `COc1ccc2[nH]cc(CCNC(C)=O)c2c1`, the compound was classed as inactive in assay [1], in assay [3] and in assay [5].

On to `CC1COC(=O)O1` (configuration not stated), for which the compound was classed as inactive in assay [1], in assay [3], in assay [6] and in assay [7].

Turning to `CN(C)C(=O)Nc1ccccc1`, the compound was classed as inactive in assay [1], in assay [3] and in assay [4].

Regarding `NC(=O)c1cccnc1`, the outcome in assay [1] and in assay [5] was inactive.

In the case of `O=C(O)CS`, the outcome in assay [1], in assay [4] and in assay [5] was inactive.

With `COc1cc(OC)c2ccc(=O)oc2c1`, the compound was classed as inactive in assay [1], in assay [3], in assay [6], in assay [7] and in assay [5].

Take `CCCC[N+](C)(CCCC)CCCC`: the compound was classed as inactive in assay [1] and in assay [5].

Consider `NCCN1CCNCC1`, for which the call in assay [1], in assay [2] and in assay [4] was inactive.

Take `CNC(=C[N+](=O)[O-])NCCSCc1ccc(CN(C)C)o1`: the compound was called inactive in assay [1], in assay [3] and in assay [5].

`CC(=O)Nc1cc(S(=O)(=O)O)cc2cc(S(=O)(=O)O)c(N=Nc3ccccc3)c(O)c12`: the compound was classed as inactive in assay [1], in assay [3] and in assay [5].

Regarding `CC(C)C(=O)c1ccccc1`, the compound was classed as inactive in assay [1] and in assay [3].

Regarding `COC(=O)C(C)Oc1ccc(Oc2ncc(C(F)(F)F)cc2Cl)cc1` (configuration not stated), the outcome in assay [1] and in assay [5] was inactive.

Consider `CCCCCCCC(=O)N(C)C`, for which the compound was classed as inactive in assay [1], in assay [2] and in assay [5].

As to `c1ccc(Cc2ccccc2)cc1`, the call in assay [1] and in assay [4] was inactive. Moreover, the AC50 in assay [3] was 50 µM (active).

With `CCCCOCCOCCO`, the outcome in assay [1] and in assay [3] was inactive.

As to `CCC(C)(CCCC(C)C)OC(C)=O` (configuration not stated), the call in assay [1], in assay [3] and in assay [5] was inactive.

Take `C1CCCNCC1`: the result in assay [1], in assay [4] and in assay [5] was inactive.
